Screening data (PubChem BioAssay)
Sampled rows, rich in hits. Any-hit rate of the full collection: about 1.7%.
GLP-1R inv ag = qHTS of GLP-1 Receptor Inverse Agonists (Inhibition Mode); Glucagon-like peptide 1 receptor (Homo sapiens), P43220; HEK293 GLP-1R CRE-luciferase, luminescence, 24 h; GLP-1R form is constitutively active; Potency, µM (doses to about 38.3 µM), most hits filed as inhibitors; 410,000 compounds, 1.6% hits; note: nearly all actives have a fitted effect of over 55% in size
Target sequence (P43220 whole entry, looked up): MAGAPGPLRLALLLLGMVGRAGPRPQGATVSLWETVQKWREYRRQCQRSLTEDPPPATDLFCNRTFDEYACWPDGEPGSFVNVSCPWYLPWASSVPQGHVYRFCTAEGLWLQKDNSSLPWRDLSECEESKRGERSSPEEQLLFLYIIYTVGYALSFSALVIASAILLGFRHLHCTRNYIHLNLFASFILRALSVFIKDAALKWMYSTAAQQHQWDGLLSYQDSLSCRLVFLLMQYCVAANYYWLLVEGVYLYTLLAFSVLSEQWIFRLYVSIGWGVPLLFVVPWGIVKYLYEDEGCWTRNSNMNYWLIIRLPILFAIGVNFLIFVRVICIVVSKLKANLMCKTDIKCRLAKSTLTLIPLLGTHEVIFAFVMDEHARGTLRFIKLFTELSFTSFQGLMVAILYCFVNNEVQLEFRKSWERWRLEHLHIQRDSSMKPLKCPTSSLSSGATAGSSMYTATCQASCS
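Seeding at 200 cells/uL, 12 h culture, 24 hr compound treatment, then luciferase reagent and a luminescence read; cells are HEK293 stably expressing a constitutively active GLP-1R plus cAMP-responsive luciferase.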
GLP-1R agonist = qHTS of GLP-1 Receptor Agonists; Glucagon-like peptide 1 receptor (Homo sapiens), P43220; HEK293 GLP-1R CRE-luciferase, luminescence, 4-6 h; cells express a hypersensitive GLP-1R form; Potency, µM (top dose mostly 45.6 µM), most hits filed as activators; 380,000 compounds, 0.007% hits
GLP1R cytotox = qHTS of GLP-1 Receptor Inverse Agonists: Cytotox Screen; 410,000 compounds, 0.13% hits; Potency, µM (top dose mostly 38.3 µM), hits mostly inhibitors; HEK293 cAMP-luciferase reporter cells, luminescence, 24 h;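 note: loss of luciferase light is scored as toxicity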
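Luminescence readout: signal drop marks cytotoxicity. Plated cells grew 12 h at 37 °C, 5% CO2, received 23 nL compound for 24 h, then got luciferase reagent, read after 12 min at RT.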
A number is an active result; n = inactive; u = inconclusive; x = no result given. Calls come from the whole dose curve; as a rule, active = well fitted curve in the direction sought with a large enough effect; inconclusive = small, poorly fitted or top-dose-only effect, or another doubt; inactive = no such curve, though single readings can be large; an effect the other way counts as inactive or inconclusive.

SMILES	GLP-1R inv ag	GLP-1R agonist	GLP1R cytotox
CCc1nc2c(cnn2-c2ccc(Cl)cc2)c(=O)n1-c1ccc(OC)cc1	11µM	n	n
Cc1ccc(NC(=S)N=Nc2c(O)[nH]c3ccccc23)cc1	u	n	4µM
Cc1ccn2c(Nc3ccccc3C)c(-c3ccccc3)nc2c1	u	x	n
CCCCCn1c(=O)[nH]c2cc(C(=O)NCCN3C(C)CCCC3C)ccc2c1=O (stereo not drawn)	1.8µM	n	n
O=C1NN=C(c2ccccc2)CC1c1ccc(Cl)cc1Cl (stereo not drawn)	7.94µM	n	n
Fc1ccccc1N1CCN(C(c2cccs2)c2nnnn2CCc2ccccc2)CC1 (stereo not drawn)	u	n	n
Cc1cc(C)cc(NC(=O)c2cn3c4c(ccc(Cl)c4c2=O)OC(C)C3)c1 (stereo not drawn)	n	x	n
COc1ccccc1CNC(=O)CCC1N=C2c3ccccc3N=C(SCC(=O)Nc3ccc(N(C)C)cc3)N2C1=O (stereo not drawn)	n	x	n
Cc1onc(-c2c(F)cccc2Cl)c1C(=O)OCC(=O)c1c[nH]c2ccccc12	8.91µM	n	n
CCN1CCN(C(=O)/C=C/c2ccc(C)o2)CC1	n	n	n
CCc1ccc(OCC(=O)N(Cc2ccc(C)cc2)Cc2ccco2)cc1	u	x	n
COc1ccnc(Oc2ccccc2)c1C(=O)N/C=N/OCc1ccccc1	n	n	n
COc1ccc(NC(=S)N=Nc2c(O)[nH]c3ccccc23)cc1	u	n	3.2µM
O=C(NC1CCCC1)c1cc(COc2ccc3ncccc3c2)on1	n	n	n
CCCCCn1c(=O)[nH]c2cc(C(=O)NCCN3CCCCC3C)ccc2c1=O (stereo not drawn)	u	n	n
CC(C)(C)NC(=O)CSc1nc(Cc2ccccc2)nc2ccccc12	u	n	n
CC(C)NC(=S)N=Nc1c(O)[nH]c2ccc([N+](=O)[O-])cc12	u	n	2.5µM
Cc1ccccc1N=Nc1c(O)[nH]c2ccccc12	n	n	n
Cc1nc2c(-c3ccccc3)c(C)nn2c(C)c1CCC(=O)N1CCN(c2ccc(F)cc2)CC1	n	n	n
C=CCNC(=O)c1ccc(C2SCC(=O)N2Cc2ccccc2)cc1 (stereo not drawn)	n	n	n
O=C(CCCCn1c(=O)[nH]c2ccsc2c1=O)N1CCN(c2cccc(C(F)(F)F)c2)CC1	u	n	n
COc1cc(C(=O)NC(c2ccccc2Cl)c2cc(Cl)c3cccnc3c2O)cc(OC)c1OC (stereo not drawn)	u	x	n
COc1ccc(Cn2c(SCc3ccc(C(=O)NC4CCCCC4)cc3)nc3cccnc32)cc1	n	x	n
O=C(NCCCCc1ccccc1)c1cccc(NC(=O)C2CCCCC2)c1	11µM	n	n
O=C(N/N=C/c1cccc(Oc2ccccc2)c1)c1cccc(O)c1	u	n	u
SMILES	GLP-1R inv ag	GLP-1R agonist	GLP1R cytotox
CCOc1ccc(CCNC(=O)CCOc2cc(C)ccc2C)cc1OCC	u	n	n
Cc1nn(-c2ccc(Br)cc2)c(=O)c2ccccc12	u	n	n
Cc1nc(-c2cccc(NC(=O)Nc3ccc([N+](=O)[O-])cc3)c2)no1	3.5µM	n	u
Cc1occc1-c1nnc(SCC(=O)Nc2ccccc2)n1CCc1ccccc1	11µM	n	n
COc1ccc(-c2cccc([C@H]3[C@@H]4C=CC[C@@H](C)[C@@H]4C(=O)N3Cc3ccccc3)c2)cc1	u	n	n
Oc1ccc(NC(=S)N=Nc2c(O)[nH]c3ccccc23)cc1	n	n	u
COc1cccc(Nc2sc(C(=O)c3ccc(Cl)cc3)c(N)c2C(=O)NCc2ccc(C)cc2)c1	u	x	n
O=C1c2ccccc2S(=O)(=O)N1Cc1nc2ccccc2s1	3.98µM	n	n
Cc1cccc(Oc2coc3cc(OCC(=O)NC4CCCCC4)ccc3c2=O)c1	n	x	n
CCCn1c(SCc2nc(-c3ccc(OC)cc3OC)no2)nnc1-c1ccc(Cl)cc1	u	x	n
Cc1ccc(C)c(S(=O)(=O)NCc2ccc(C(=O)N3CCC(Cc4ccccc4)CC3)cc2)c1	10µM	n	n
CC(C)c1ccccc1NC(=O)Nc1nc(C(N)Cc2ccc(C(F)(F)F)cc2)cs1 (stereo not drawn)	13µM	n	u
O=C(NCC(c1cccnc1)N1CCN(Cc2ccccc2)CC1)C(=O)Nc1ccc(F)cc1 (stereo not drawn)	n	x	n
NC(N)=NCC1COc2ccccc2O1 (stereo not drawn)	x	n	x
Cc1ccc(S(=O)(=O)N2CCN(C(=O)CSc3ncc(C(F)(F)F)cc3Cl)CC2)cc1	10µM	n	n
